Reference: PubChem BioAssay (Tox21)
Records with an inconclusive call do not appear. Activity calls are given as the source filed them. Unless noted, the call rests on the fitted dose curve; in most records, active means well fitted curve in the direction sought with a large enough effect in the repeat runs; inconclusive means weak or mixed curves; inactive means no such curve, though single readings can be large; an effect the other way counts as inactive or inconclusive.

Tests used:
[1] = qHTS assay to identify small molecule agonists of the RXR signaling pathway - cell viability counter screen (AID 1159529); further: nearly all actives have a fitted effect of over 50% in size; further: potency means the concentration at half of the fitted maximal effect;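 on activity change, negative = cytotoxicity: HEK 293T cells carrying an RXR-alpha UAS beta-lactamase reporter; series mostly up to about 77 µM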
In short: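 Viability read-out for the RXR-alpha agonist qHTS: luminescent CellTiter-Glo signal after 30 min at RT. HEK 293T bla reporter cells, 2% charcoal-stripped FBS, 16 hr compound incubation; tetraoctyl ammonium bromide as cytotoxic control.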

[2] = qHTS assay to identify small molecule antagonists of the retinoid acid receptor (RAR) signaling pathway - cell viability counter screen (AID 1159551); further: nearly all actives have a fitted effect of over 35% in size
In short: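 C3RL4 cells were seeded overnight at 37 C, then treated with compounds plus 1 uM (final) retinol for 6 h at 37 C. Viability was read as ATP by CellTiter-Glo luminescence after 30 min at room temperature.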

[3] = qHTS assay to identify small molecule agonists of the retinoic acid receptor (RAR) signaling pathway (AID 1159553); further: potency means the concentration at half of the fitted maximal effect
In short: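 C3RL4 cells carrying a RARE luciferase reporter were plated overnight at 37 C, then exposed to compounds in DMSO for 6 hr at 37 C and 5% CO2. Luminescence was read 30 min after luciferase reagent addition at room temperature.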

[4] = qHTS assay to identify small molecule antagonists of the estrogen related receptor (ERR) signaling pathway from Tox21 library - cell viability counter screen (AID 1224834); further: nearly all actives have a fitted effect of over 30% in size; further: potency means the concentration at half of the fitted maximal effect
In short: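 ERR reporter cells were plated 6 h before compound addition, then exposed to test compounds in DMSO for 17.5 h at 37 C. Viability was read as CellTiter-Fluor fluorescence after a 30-minute incubation at 37 C.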

[5] = target: Luciferin 4-monooxygenase (Photinus pyralis) (UniProt P08659); assay: qHTS assay to identify small molecule inhibitors of firefly luciferase (AID 1224835); further: nearly all actives have a fitted effect of over 25% in size; further: potency means the concentration at half of the fitted maximal effect; on activity change, negative = inhibition: series mostly up to about 120 µM
In short: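 Quantitative HTS format; KM concentrations of both substrates. Purified P. pyralis FLuc activity quantified from luminescence images.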

[6] = qHTS assay to identify small molecule agonists of the constitutive androstane receptor (CAR) signaling pathway - cell viability counter screen (AID 1224836); further: nearly all actives have a fitted effect of over 45% in size; further: potency means the concentration at half of the fitted maximal effect; on viability change, negative = cytotoxic: series mostly up to about 92 µM
In short: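 Multiplexed viability check: HepG2-CYP2B6-hCAR cells, 15-point compound dosing, 0.75 uM PK11195 final, 23 h at 37 C, CellTiter-Fluor fluorescence.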

[7] = qHTS assay to identify small molecule antagonists of the constitutive androstane receptor (CAR) signaling pathway - cell viability counter screen (AID 1224837); further: nearly all actives have a fitted effect of over 45% in size; further: potency means the concentration at half of the fitted maximal effect; on activity change, negative = cytotoxicity: series mostly up to about 92 µM
In short: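 HepG2 cells stably expressing hCAR and a CYP2B6-2.2kb reporter were plated and pre-incubated 4 hr at 37 C/5% CO2, then given compounds at 15 concentrations plus 50 nM CITCO (final). After 23 hr, viability was read by CellTiter-Fluor fluorescence.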

[8] = target: Thyrotropin receptor (Homo sapiens) (UniProt P16473); assay: qHTS assay to identify small molecule agonists of the thyroid stimulating hormone receptor (TSHR) signaling pathway (AID 1224843; calls by dose curve; further: nearly all actives have a fitted effect of over 45% in size; further: potency means the concentration at half of the fitted maximal effect)
In short: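 Cell line HEK293 with TSHR; density 800/well. Exposure 30 min RT. Readout HTRF cAMP (cAMP-d2/anti-cAMP-cryptate), 1 h RT before reading.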

[9] = target: Nuclear receptor subfamily 1 group I member 3 (Homo sapiens) (UniProt Q14994); assay: qHTS assay to identify small molecule antagonists of the constitutive androstane receptor (CAR) signaling pathway (AID 1224838); further: nearly all actives have a fitted effect of over 40% in size; further: potency means the concentration at half of the fitted maximal effect
In short: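 HepG2 cells stably co-transfected with hCAR and a CYP2B6-2.2kb luciferase reporter were seeded 4 h before compound addition at 15 concentrations. Cells were stimulated with 50 nM CITCO (final) for 24 h at 37 C; luciferase luminescence was then read.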

[10] = target: Nuclear receptor subfamily 1 group I member 3 (Homo sapiens) (UniProt Q14994); assay: qHTS assay to identify small molecule agonists of the constitutive androstane receptor (CAR) signaling pathway (AID 1224839);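 further: HepG2 cells stably carrying human CAR and a CYP2B6 luciferase reporter; series mostly up to about 92 µM; nearly all actives have a fitted effect of over 15% in size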
In short: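 Using human hepatoma HepG2 cells engineered with hCAR and a CYP2B6-2.2kb reporter, 15-concentration compound series were incubated 24 h alongside PK11195 at 0.75 uM final, with luminescence quantified afterwards.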

[11] = qHTS assay to identify small molecule antagonists of the estrogen related receptor signaling pathway with the pleiotropic PPARgamma coactivator (PGC) from Tox21 10K library - cell viability counter screen (AID 1224840; active means well fitted cell-killing curve with a large enough effect in the repeat runs, not every such curve was filed as active; further: nearly all actives have a fitted effect of over 40% in size; further: potency means the concentration at half of the fitted maximal effect)
In short: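 PGC/ERR cells were seeded at 2,000 cells/well and left 6 hours at 37 C/5% CO2 before pin-tool addition of compounds in DMSO. After 17.5 hours at 37 C, CellTiter-Fluor was added and fluorescence read 30 minutes later.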

[12] = qHTS assay to identify small molecule antagonists of the estrogen related receptor signaling pathway with the pleiotropic PPARgamma coactivator (PGC) from Tox21 10K library (AID 1224841; call rule not given here; further: actives are mostly falling curves and most rising ones were filed inactive; nearly all actives have a fitted effect of over 50% in size; further: potency means the concentration at half of the fitted maximal effect)
In short: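 PGC/ERR reporter cells were seeded at 2,000 cells/well and held 6 hours at 37 C/5% CO2 before pin-tool addition of compounds in DMSO. After 18 hours at 37 C, One-Glo was added and luminescence read after 30 minutes at room temperature.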

[13] = qHTS assay to identify small molecule agonists of the estrogen related receptor signaling pathway with the pleiotropic PPARgamma coactivator (PGC) from Tox21 10K library (AID 1224842); further: nearly all actives have a fitted effect of over 15% in size
In short: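 PGC/ERR reporter cells (NTP line) were seeded 2,000 per well, rested 6 h at 37 C/5% CO2, then pin-dosed with compounds in DMSO for 18 h at 37 C; luciferase read by One-Glo luminescence after 30 min at room temperature.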

[14] = qHTS assay to identify small molecule antagonists of the retinoic acid receptor (RAR) signaling pathway (AID 1159552; further: nearly all actives have a fitted effect of over 50% in size)
In short: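 Using a RARE-driven luciferase construct in C3RL4 cells, retinol at 1 uM final provided the agonist stimulus while compounds were co-applied. After 6 hours at 37 C, luminescence was recorded to flag inhibitors of retinol signaling.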

[15] = qHTS assay to identify small molecule antagonists of the estrogen related receptor (ERR) signaling pathway - cell viability counter screen (AID 1224818);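 further: series mostly up to about 46 µM; viability measured after 17.5 h of compound exposure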
In short: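 ERR reporter cells plated 6 h at 37 C/5% CO2, then compounds in DMSO pin-transferred and incubated 17.5 h at 37 C. Viability read as CellTiter-Fluor fluorescence after 30 min at 37 C.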

[16] = qHTS assay to identify small molecule agonists of the estrogen related receptor (ERR) signaling pathway (AID 1224820)
In short: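 ERR reporter cell line (from NTP), 2,000 cells/well, incubated 6 h before compound addition, then 18 h at 37 C. Luminescence measured 30 min after One-Glo reagent at room temperature.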

[17] = qHTS assay to identify small molecule antagonists of the estrogen related receptor signaling pathway with the pleiotropic PPARgamma coactivator (PGC) cell viability counter screen (AID 1224822; further: series mostly up to about 46 µM)
In short: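 PGC/ERR cells were seeded at 2,000 cells/well, rested 6 h at 37 C/5% CO2, then given compounds in DMSO by pin tool and incubated 17.5 h at 37 C. Viability came from CellTiter-Fluor fluorescence after 30 min.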
On the % scale 0 is the no-effect control and ±100 the full control effect.

Sequence of Nuclear receptor subfamily 1 group I member 3 (Homo sapiens) (Q14994 whole entry, looked up): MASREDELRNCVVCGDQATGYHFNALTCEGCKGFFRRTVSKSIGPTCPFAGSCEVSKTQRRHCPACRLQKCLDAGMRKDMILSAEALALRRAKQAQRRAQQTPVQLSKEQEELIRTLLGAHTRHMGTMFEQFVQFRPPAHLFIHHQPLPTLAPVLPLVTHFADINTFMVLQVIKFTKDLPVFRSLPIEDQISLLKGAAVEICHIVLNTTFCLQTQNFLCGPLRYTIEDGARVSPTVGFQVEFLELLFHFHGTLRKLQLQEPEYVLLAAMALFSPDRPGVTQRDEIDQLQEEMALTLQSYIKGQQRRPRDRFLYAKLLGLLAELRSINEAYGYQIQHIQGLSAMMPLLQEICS
Sequence of Thyrotropin receptor (Homo sapiens) (P16473 whole entry, looked up): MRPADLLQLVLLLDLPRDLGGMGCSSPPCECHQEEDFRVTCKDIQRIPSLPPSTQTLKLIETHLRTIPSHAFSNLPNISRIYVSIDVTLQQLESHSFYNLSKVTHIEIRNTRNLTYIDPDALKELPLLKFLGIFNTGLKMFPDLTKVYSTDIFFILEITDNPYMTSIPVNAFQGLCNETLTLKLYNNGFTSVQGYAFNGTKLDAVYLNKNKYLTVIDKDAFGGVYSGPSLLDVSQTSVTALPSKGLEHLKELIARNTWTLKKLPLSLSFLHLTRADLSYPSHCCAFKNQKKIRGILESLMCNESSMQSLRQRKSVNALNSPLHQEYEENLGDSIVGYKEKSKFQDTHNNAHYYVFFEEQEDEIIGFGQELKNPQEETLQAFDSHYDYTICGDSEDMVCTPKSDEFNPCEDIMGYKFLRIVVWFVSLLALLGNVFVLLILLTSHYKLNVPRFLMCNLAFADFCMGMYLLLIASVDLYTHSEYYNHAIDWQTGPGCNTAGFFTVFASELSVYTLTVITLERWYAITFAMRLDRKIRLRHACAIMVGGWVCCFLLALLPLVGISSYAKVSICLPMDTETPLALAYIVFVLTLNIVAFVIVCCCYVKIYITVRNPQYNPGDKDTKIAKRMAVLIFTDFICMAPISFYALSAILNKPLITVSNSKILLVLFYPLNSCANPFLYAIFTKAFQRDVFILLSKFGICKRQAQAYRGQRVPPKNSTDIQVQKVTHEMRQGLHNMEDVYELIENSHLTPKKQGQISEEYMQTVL
Sequence of Luciferin 4-monooxygenase (Photinus pyralis) (P08659 whole entry, looked up): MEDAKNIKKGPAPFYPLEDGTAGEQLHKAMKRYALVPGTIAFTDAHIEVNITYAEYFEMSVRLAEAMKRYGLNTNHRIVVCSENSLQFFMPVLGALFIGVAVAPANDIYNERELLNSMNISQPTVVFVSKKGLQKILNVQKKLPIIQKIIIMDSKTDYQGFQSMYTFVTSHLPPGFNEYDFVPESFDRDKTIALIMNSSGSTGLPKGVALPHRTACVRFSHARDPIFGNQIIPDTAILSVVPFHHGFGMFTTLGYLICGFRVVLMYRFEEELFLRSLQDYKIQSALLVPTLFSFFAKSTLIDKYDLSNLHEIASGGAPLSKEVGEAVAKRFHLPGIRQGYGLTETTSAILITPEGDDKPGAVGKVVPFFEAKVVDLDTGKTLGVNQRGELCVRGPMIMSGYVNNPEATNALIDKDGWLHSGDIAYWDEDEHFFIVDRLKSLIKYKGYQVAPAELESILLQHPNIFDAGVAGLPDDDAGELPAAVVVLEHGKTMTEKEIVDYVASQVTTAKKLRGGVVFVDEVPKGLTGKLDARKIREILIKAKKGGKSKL

C[Si](C)O[Si](C)(C)O[Si](C)(C)O[Si](C)C
inactive: Potency [1] | Potency [2] | Potency [3] | Potency [4] | Potency [5] | Potency [6] | Potency [7] | Potency [8]

CN1CCC[C@@H]1c1cccnc1
inactive: Potency [1] | Potency [2] | Potency [4] | Potency [5] | Potency [6] | Potency [7] | Potency [9]

CNS(=O)(=O)Cc1ccc2[nH]cc(CCN(C)C)c2c1
inactive: Potency [1] | Potency [2] | Potency [4] | Potency [5] | Potency [6] | Potency [7] | Potency [9] | Potency [10] | Potency [11]

CC[C@@H]1C[C@H](N(Cc2cc(C(F)(F)F)cc(C(F)(F)F)c2)C(C)=O)c2cc(C(F)(F)F)ccc2N1C(=O)OC(C)C
inactive: Potency [1] | Potency [2] | Potency [3] | Potency [4] | Potency [5] | Potency [7] | Potency [9] | Potency [10] | Potency [11]

CC(C)(C)c1ccc(S)cc1
inactive: Potency [1] | Potency [2] | Potency [4] | Potency [5] | Potency [6] | Potency [7] | Potency [9] | Potency [11] | Potency [8]

C=CC(=O)OCCOC(=O)CCC(=O)O
inactive: Potency [1] | Potency [2] | Potency [4] | Potency [5] | Potency [6] | Potency [7] | Potency [9] | Potency [10] | Potency [11] | Potency [12] | Potency [8]

COc1ccc(OC)c(OC)c1
inactive: Potency [1] | Potency [2] | Potency [4] | Potency [5] | Potency [6] | Potency [7] | Potency [9] | Potency [11] | Potency [8]

CCc1nn(C2CCCCC2)c2cc(C3(C#N)CCC(C(=O)O)CC3)ccc12 (configuration not stated)
active: Potency [4] 48.6 µM
inactive: Potency [1] | Potency [2] | Potency [3] | Potency [5] | Potency [10] | Potency [13] | Potency [8]

Cc1cc(NC(=O)C(=O)O)cc(C)c1Oc1ccc(O)c2c1CCC2
inactive: Potency [1] | Potency [2] | Potency [4] | Potency [6] | Potency [7] | Potency [9] | Potency [10] | Potency [11] | Potency [12] | Potency [13]
active: Potency [5] 35.6 µM

CCCCCCCCCCCCCCCCCBr
inactive: activity change, negative = cytotoxicity [1] -2.08% [at 15.8 µM] | activity change, negative = cytotoxicity [2] 0.698% [at 19 µM] | viability change, negative = cytotoxic [4] -2.8% [at 19 µM] | activity change, negative = inhibition [5] 3.44% [at 23.6 µM] | viability change, negative = cytotoxic [6] -1.41% [at 19 µM] | activity change, negative = cytotoxicity [7] 0.897% [at 19 µM] | viability change, negative = cytotoxic [11] 2.64% [at 19 µM]

O=C(O)Cn1c(C(=O)Nc2nc(-c3ccccc3Cl)cs2)cc2ccccc21
inactive: Potency [2] | Potency [14] | Potency [3] | Potency [4] | Potency [6] | Potency [7] | Potency [9] | Potency [11] | Potency [12] | Potency [13] | Potency [8]
active: Potency [5] 13.8 µM

Cc1cc(O)ccc1N
active: Potency [1] 34.9 µM | Potency [4] 15.4 µM | Potency [9] 3.08 µM
inactive: Potency [14] | Potency [10] | Potency [12] | Potency [8]

COc1ccc([C@@H]2Sc3ccccc3N(CCN(C)C)C(=O)[C@@H]2OC(C)=O)cc1
inactive: Potency [2] | Potency [14] | Potency [3] | outcome [15] | outcome [16] | outcome [17] | Potency [5] | Potency [6] | Potency [7] | Potency [8]

CC(=O)c1c(C)c([N+](=O)[O-])c(C(C)(C)C)c([N+](=O)[O-])c1C
active: Potency [8] 6.11 µM
inactive: Potency [2] | Potency [14] | Potency [3] | Potency [4] | Potency [5] | Potency [6] | Potency [7] | Potency [11]

NCCCOCCOCCOCCCN
inactive: Potency [2] | Potency [14] | Potency [3] | Potency [4] | Potency [5] | Potency [6] | Potency [7] | Potency [11] | Potency [8]

N=C(N=C(N)N)N1CCOCC1
inactive: Potency [2] | Potency [14] | Potency [3] | Potency [4] | Potency [5] | Potency [6] | Potency [7] | Potency [9] | Potency [10] | Potency [11] | Potency [12] | Potency [13] | Potency [8]

CCC(=O)OC(C)(C)C1CC=C(C)CC1 (configuration not stated)
inactive: Potency [2] | Potency [14] | Potency [3] | Potency [4] | Potency [5] | Potency [6] | Potency [7] | Potency [10] | Potency [11] | Potency [12] | Potency [13] | Potency [8]

Cc1ccc(O)c([C@H](CCN(C(C)C)C(C)C)c2ccccc2)c1
inactive: Potency [2] | Potency [14] | Potency [3] | Potency [4] | Potency [5] | Potency [6] | Potency [7] | Potency [9] | Potency [10] | Potency [8]

CC(C)(C)c1ccc(OCC2CO2)cc1 (configuration not stated)
inactive: Potency [2] | Potency [14] | Potency [4] | Potency [6] | Potency [7] | Potency [11] | Potency [12] | Potency [13] | Potency [8]
active: Potency [3] 12.4 µM | Potency [5] 32.4 µM

Cc1cccc(Oc2ccccc2)c1
active: Potency [1] 1.9 µM | Potency [12] 53.1 µM
inactive: Potency [2] | Potency [5] | Potency [6] | Potency [7] | Potency [9] | Potency [10] | Potency [11] | Potency [13] | Potency [8]

COc1cc(C(C)(C)C)c(O)c(C(C)(C)C)c1
inactive: Potency [1] | Potency [4] | Potency [5] | Potency [6] | Potency [7] | Potency [11] | Potency [12] | Potency [13]

Cc1cc(C)c(S(=O)(=O)O)cc1N=Nc1cc(S(=O)(=O)O)c2ccccc2c1O
active: Potency [4] 54.5 µM | Potency [5] 1.42 µM | Potency [6] 61.1 µM | Potency [7] 61.1 µM | Potency [11] 34.4 µM
inactive: Potency [1] | Potency [9] | Potency [10] | Potency [8]

Cc1ccc(C(C)c2ccc(C)c(C)c2)cc1C
inactive: Potency [2] | Potency [14] | Potency [3] | Potency [4] | Potency [5] | Potency [6] | Potency [7] | Potency [9] | Potency [10] | Potency [11]

CCCCCCCCC(CO)CCCCCC (configuration not stated)
inactive: Potency [1] | Potency [14] | Potency [3] | Potency [4] | Potency [5] | Potency [6] | Potency [7] | Potency [9] | Potency [10] | Potency [11] | Potency [12] | Potency [13] | Potency [8]
